Where two headings read alike, the source gives them in different places.
How the values were obtained:
[1] = tested on: RIPK2; conditions: concentration: 1 μM, replicates: in singlicate; n = 1
[2] = tested on: RIPK4; conditions: concentration: 1 μM, replicates: in singlicate; n = 1
[3] = tested on: RIPK5; conditions: concentration: 1 μM, replicates: in singlicate; n = 1
[4] = tested on: ROCK1; conditions: n = 1
[5] = tested on: ROCK2; conditions: concentration: 1 μM, replicates: in singlicate; n = 1
[6] = tested on: ROS1; conditions: concentration: 1 μM, replicates: in singlicate; n = 1
[7] = tested on: RPS6KA4(Kin.Dom.1-N-terminal); conditions: concentration: 1 μM, replicates: in singlicate; n = 1
[8] = tested on: RPS6KA4(Kin.Dom.2-C-terminal); conditions: concentration: 1 μM, replicates: in singlicate; n = 1
[9] = tested on: RPS6KA5(Kin.Dom.1-N-terminal); conditions: concentration: 1 μM, replicates: in singlicate; n = 1
[10] = tested on: RPS6KA5(Kin.Dom.2-C-terminal); conditions: concentration: 1 μM, replicates: in singlicate; n = 1
[11] = concentration: 1 μM, replicates: in singlicate
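Also: KINOMEscan kinase panel screen.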

| Structure (SMILES) | %Inh [1] [%] | %Inh [2] [%] | %Inh [3] [%] | %Inh [4, 11] [%] | %Inh [5] [%] | %Inh [6] [%] | %Inh [7] [%] | %Inh [8] [%] | %Inh [9] [%] | %Inh [10] [%] | %Inh ([4]; 1 µM) [%] |
| --- | --- | --- | --- | --- | --- | --- | --- | --- | --- | --- | --- |
| Cc1nc(N(C)[C@H]2CN(C(=O)CC#N)CC[C@H]2C)c2cc[nH]c2n1 | 0 | 17 | 17 | 2 | 0 | 0 | 0 | 10 | 0 | 9 |  |
| CCn1c(-c2ccoc2)nc2cnccc21 [SB-733887] | 6 | 30 | 0 | 0 | 23 | 0 | 0 | 0 | 9 | 0 |  |
| Cc1c(Cn2c(C)nn3c(=O)cc(N4CCO[C@H](C)C4)nc23)cccc1C(F)(F)F [GSK2373690] | 4 | 0 | 0 | 7 | 0 | 4 | 16 | 0 | 27 | 15 |  |
| CCS(=O)(=O)c1ccc(OC)c(Nc2ncc(-c3ccc(F)cc3)o2)c1.Cl [GW591947] | 19 | 0 | 0 | 20 | 16 | 0 | 25 | 0 | 27 | 0 |  |
| COc1cc2nccc(Nc3cccc(Oc4ccccc4)c3)c2cc1OC.Cl [GW284543] | 80 | 0 | 0 | 20 | 51 | 31 | 15 | 0 | 0 | 0 |  |
| O=C(Nc1n[nH]c2nc(-c3ccccc3)c(Cl)cc12)C1CC1 [SB-734909] | 0 | 10 | 16 | 24 | 6 | 0 | 0 | 0 | 0 | 0 |  |
| Cc1nn2c(=O)cc(N3CCOCC3)nc2n1Cc1cccc(Cl)c1Cl [GSK2342769] | 10 | 9 | 0 | 0 | 0 | 0 | 0 | 0 | 16 | 0 |  |
| C[C@@H]1CC[C@H](C(=O)NC2CCCCC2)CN1c1cc(-c2ccc3c(N)n[nH]c3c2)nc(N)n1 [GSK2291363] | 5 | 29 | 0 | 94.4 | 93.1 | 28 | 5 | 0 | 32 | 0 |  |
| COc1ccc(-n2cnc3c(N)ncnc32)cc1 [SKF-97236] | 15 | 9 | 10 | 5 | 20 | 0 | 12 | 0 | 15 | 0 |  |
| COc1cc2ncn(-c3cc(OCc4ccncc4)c(C(N)=O)s3)c2cc1OC [GSK336313] | 13 | 22 | 1 | 0 | 0 | 28 | 19 | 0 | 4 | 4 |  |
| COc1cc(OC)cc(-c2cc3cnc(N)nc3nc2NC(=O)NC(C)(C)C)c1 | 0 | 0 | 0 | 0 | 0 | 0 | 16 | 0 | 5 | 0 |  |
| Cl.c1ccc(Cn2cnc3cc(Nc4ncnc5ccccc45)ccc32)cc1 [GW272142] | 0 | 12 | 5 | 4 | 2 | 6 | 6 | 0 | 0 | 7 |  |
| Nc1n[nH]c2ncc(-c3ccccc3)cc12 [SB-517081] | 18 | 19 | 5 | 14 | 2 | 0 | 7 | 0 | 41 | 25 |  |
| Cc1ccc(-c2ccc3c(ccc4sc5c(c43)NC[C@@H](C)N=C5N(C)C)n2)cn1 | 0 | 0 | 0 | 0 | 0 | 0 | 0 | 0 | 0 | 0 |  |
| Cc1cccc(-c2cc(-c3c[nH]nc3-c3ccccn3)ccn2)c1 [GW679395] | 36 | 12 | 6 | 0 | 10 | 0 | 1 | 0 | 0 | 37 |  |
| Cn1c(=O)c(F)c(Nc2ccc(I)cc2F)c2c(=O)n(OC[C@H](O)CO)cnc21 | 15 | 3 | 0 | 0 | 0 | 0 | 25 | 0 | 0 | 9 |  |
| O=C(Nc1n[nH]c2cc(-c3ccccc3F)ccc12)C1CC1 [SB-733371] | 11 | 13 | 0 | 0 | 0 | 4 | 0 | 0 | 0 | 0 |  |
| CCn1c(-c2nonc2N)nc2ccccc21 [SB-693162/GW549034] | 0 | 6 | 53 |  | 76 | 0 | 0 | 40 | 0 | 0 | 78 |

From PMC5540273 (PLoS ONE, 2017)
